Assay outcomes (PubChem)
SKOV3 invasion = blocks SKOV3ip1 adhesion and invasion in omental model; SKOV3ip1-GFP adhesion/invasion on 3D omental model, fluorescence; Potency, µM (series often up to 45.8 µM), inactives show top-dose activity change, negative = inhibition, actives largely listed as inhibitors; actives 0.1% (n = 46,000);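 note: plate controls were DMSO wells for no effect and tomatine positive control wells for full effect; nearly all actives have a fitted effect of over 65% in size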
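Primary human omental fibroblast/mesothelial 3D culture pre-formed 48 h. SKOV3ip1-GFP cells added with compounds (0.36-46 umol/L), incubated 2 h RT/16 h 37 C, fixed; GFP cells quantified at 488/509 nm.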
GALC G270D up = galactocerebrosidase G270D activity enhancement, cell-based; P54803; 145M-Twi-hGALC-G270D cells (Twitcher mouse brain line with human GALC G270D), HMU-beta-Gal fluorescence, 48 h; Potency, µM (top dose mostly 57.5 µM), usual class: activators; actives 0.1% (n = 45,000); AID 1159614; note: 0% is about no effect; nearly all actives have a fitted effect of over 65% in size
Target sequence (P54803 whole entry G286D): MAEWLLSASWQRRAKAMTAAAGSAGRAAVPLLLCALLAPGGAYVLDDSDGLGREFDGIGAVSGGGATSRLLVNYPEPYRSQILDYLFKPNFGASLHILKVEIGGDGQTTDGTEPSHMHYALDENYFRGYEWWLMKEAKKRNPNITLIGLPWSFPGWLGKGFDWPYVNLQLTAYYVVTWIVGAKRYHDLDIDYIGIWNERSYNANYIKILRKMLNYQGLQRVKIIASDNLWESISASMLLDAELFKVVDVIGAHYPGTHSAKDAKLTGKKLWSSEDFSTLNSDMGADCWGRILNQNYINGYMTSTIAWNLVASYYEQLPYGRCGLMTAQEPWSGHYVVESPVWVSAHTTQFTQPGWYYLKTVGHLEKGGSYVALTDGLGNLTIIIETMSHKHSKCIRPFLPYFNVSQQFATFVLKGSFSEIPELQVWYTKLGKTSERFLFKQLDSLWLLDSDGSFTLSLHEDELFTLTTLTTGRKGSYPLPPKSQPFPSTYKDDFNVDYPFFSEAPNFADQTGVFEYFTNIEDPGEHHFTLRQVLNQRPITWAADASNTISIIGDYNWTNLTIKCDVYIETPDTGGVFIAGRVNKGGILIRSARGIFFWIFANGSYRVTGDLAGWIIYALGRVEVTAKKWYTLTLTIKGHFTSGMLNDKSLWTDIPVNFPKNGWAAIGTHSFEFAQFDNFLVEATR
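Brain-derived Twitcher mouse 145M-Twi cells stably expressing human GALC-G270D or wild-type GALC, treated live, then residual GALC activity read by fluorescence of HMU-b-Gal substrate (0.1 mM final) in citrate-phosphate buffer pH 5.2 with sodium taurocholate. Signal increase indicates enhancement.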
pS6 MEF inh = inhibitors of mTORC1 signaling in Tsc2-/- p53-/- MEF cells; Tsc2-/- p53-/- MEF, phospho-rpS6 immunofluorescence/PI, 24 h; Potency, µM (titrated, usually from 38.3 µM), for inactives: at the highest dose activity change, negative = inhibition, hits mostly inhibitors; AID 493208; actives 0.78% (n = 44,000);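 note: plate controls were DMSO for no effect and rapamycin for full effect; nearly all actives have a fitted effect of over 50% in size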
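Plate MEFs (Tsc2-/-, p53-/-, empty vector) in DMEM/10% FBS; after 24 h add compound, incubate 24 h at 37 degree Celsius; fix in PFA/TX-100, block, stain phospho-rpS6 and 10 uM PI; scan at 488 nm; report % positive cells.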
S16 F2sN tox = S16 Schwann cell cytotoxicity; S16 Pmp22-F2sN Schwann cells viability, CellTiter-Glo, 24 h; Potency, µM (top dose mostly 57.5 µM), inactives show top-dose activity change, negative = cytotoxicity, usual class: cytotoxic; actives 0.48% (n = 43,000); note: % is set by controls: 0 for no effect and ±100 for the full control effect; nearly all actives have a fitted effect of over 65% in size
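Viability was measured by CellTiter-Glo luminescence (15 min, room temperature). This followed 24 h at 37 °C of compound exposure (23 nL pin transfer) in S16 Pmp22-F2sN Schwann cells, 500-1,000 per well.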
PMP22 txn = PMP22 gene transcription modulation; S16 Pmp22-F2sN Schwann cells (luciferase reporters placed in the Pmp22 gene), FLuc/NLuc coincidence luminescence, 24 h; Potency, µM (series often up to 57.5 µM), for inactives: top-dose activity change, negative = inhibition, actives largely listed as inhibitors; actives 2% (n = 43,000); active = clear falling dose curves in both reporters; inconclusive = both reporters move, but less clearly or upward; inactive = either reporter flat; the % is the NLuc reporter signal; note: % is set by controls: 0 for no effect and ±100 for the full control effect
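qHTS, 1536-well. Cells seeded, compounds added by pin tool, 24 h 37C. Nano-Glo reagent 1 (lysis/FLuc), 10 min RT, read; Stop&Glo, 10 min RT, read NLuc.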
* marks the source's active call; other numbers are inactive results. Shown are actives, neighbours in structure and some others; about 2.6% of the full set was active somewhere. Unless noted, calls come from the whole dose curve; as a rule, active = well fitted curve in the direction sought with a large enough effect; inconclusive = small, poorly fitted or top-dose-only effect, or another doubt; inactive = no such curve, though single readings can be large; an effect the other way counts as inactive or inconclusive. Potency is the fitted concentration of half-maximal effect.

For O=C(CSc1nc(-c2ccccc2)[nH]c1-c1ccccc1)Nc1ccc2c(c1)OCO2 the results were SKOV3 invasion -12.0%, GALC G270D up inactive, pS6 MEF inh inconclusive, S16 F2sN tox 35.5µM* and PMP22 txn inconclusive.
O=C(NCCc1csc(-c2ccc(F)cc2)n1)c1cccc(F)c1 was read as SKOV3 invasion -3.9%, GALC G270D up inactive, pS6 MEF inh -0.8%, S16 F2sN tox 24.9% and PMP22 txn inconclusive.
For CCc1c(O)cc(O)c(C(=O)c2ccc(OCCN3CCOCC3)c(OC)c2)c1CC(=O)N(CCOC)CCOC the results were SKOV3 invasion 14.3%.
`COc1ccc(CCNC(=O)CCc2c(C)nc3c(-c4ccc(F)cc4)c(C)nn3c2C)cc1OC` gave SKOV3 invasion inactive, GALC G270D up inactive, pS6 MEF inh 2.4%, S16 F2sN tox 3.6% and PMP22 txn inconclusive.
CCOc1ccc(NC(=O)CSc2oc(-c3ccc(C)cc3)nc2S(=O)(=O)c2ccc(C)cc2)cc1 was read as SKOV3 invasion -0.9%, GALC G270D up inactive, pS6 MEF inh 0.0%, S16 F2sN tox 22.4µM* and PMP22 txn inconclusive.
For COc1ccc(NC(=O)CCCS(=O)(=O)c2nc(-c3ccccc3OC)cc(C(F)(F)F)n2)c(OC)c1 the results were SKOV3 invasion 6.3%, GALC G270D up inactive, pS6 MEF inh inconclusive, S16 F2sN tox 25.1% and PMP22 txn -20.7%.
For CC1=C(CO)C(=O)O[C@@H]([C@@H](C)[C@H]2CC[C@H]3[C@@H]4C[C@H]5O[C@]56[C@@H](O)C=CC(=O)[C@]6(C)[C@@H]4CC[C@]23C)C1 the results were SKOV3 invasion 4.69µM*.
Screening Cc1cc(=O)n2nc(N3CCC(C(=O)Nc4ccc(Br)c(C)c4)CC3)sc2n1 returned SKOV3 invasion inactive, GALC G270D up inactive, pS6 MEF inh -1.6%, S16 F2sN tox 1.3% and PMP22 txn 15µM*.
Screening CCN(CC)CCN(C(=O)c1ccco1)c1nc2c(C)c(C)ccc2s1 returned SKOV3 invasion -5.6%, GALC G270D up inactive, pS6 MEF inh -6.4%, S16 F2sN tox -12.1% and PMP22 txn inconclusive.
For COc1cc(NC(=O)c2cccc(F)c2)ccc1NC(=O)c1cc2ccccc2o1 the results were SKOV3 invasion 1.1%, GALC G270D up inactive, pS6 MEF inh 16.5µM*, S16 F2sN tox -0.4% and PMP22 txn -10.6%.
Screening CCOc1ccc(C2CC(=O)c3c([nH]c(C(=O)OCCOc4ccccc4)c3C)C2)cc1 (centres undefined) returned SKOV3 invasion -11.5%, GALC G270D up inactive, pS6 MEF inh -10.4%, S16 F2sN tox 28.2µM* and PMP22 txn inconclusive.
For COc1ccc(S(=O)(=O)Nc2cccnc2Nc2ccc(O)cc2)cc1 the results were SKOV3 invasion 5.9%.
`COc1ccc(C(=O)NC(c2ccc(Cl)cc2)c2cc(Cl)c3cccnc3c2O)cc1` (centres undefined) gave SKOV3 invasion 1.6%, GALC G270D up inactive, pS6 MEF inh 1.7%, S16 F2sN tox 3.98µM* and PMP22 txn inconclusive.
`FC(F)(F)c1cccc(N2CCN(c3ncnc4c3nc3n4CCCC3)CC2)c1` gave SKOV3 invasion 2.6%, GALC G270D up inactive, pS6 MEF inh 0.2%, S16 F2sN tox inconclusive and PMP22 txn 13.4µM*.
For CC(C)CCNC(=O)c1cccc(Nc2nc3ccccc3n3nnnc23)c1 the results were SKOV3 invasion inconclusive, GALC G270D up inactive, pS6 MEF inh inconclusive, S16 F2sN tox 20µM* and PMP22 txn 9.46µM*.
Screening COc1ccc(C)cc1S(=O)(=O)NCC(c1cccs1)S(=O)(=O)c1ccc(C)cc1 (centres undefined) returned SKOV3 invasion -2.5%, GALC G270D up inactive, pS6 MEF inh -6.6%, S16 F2sN tox 25.1µM* and PMP22 txn inconclusive.
`CCOc1ccc(NC(=O)CSc2oc(-c3cccs3)nc2S(=O)(=O)c2ccc(Cl)cc2)cc1` gave SKOV3 invasion -6.5%, GALC G270D up inactive, pS6 MEF inh -1.6%, S16 F2sN tox inconclusive and PMP22 txn inconclusive.
`COc1cc(N2CCC(N3CCN(C)CC3)CC2)ccc1Nc1ncc(Cl)c(Nc2ccccc2S(=O)(=O)C(C)C)n1` gave SKOV3 invasion -6.6%.
Screening CCc1ccc(S(=O)(=O)N(C(=O)c2ccncc2)c2ccc3oc(C)c(C(=O)OC)c3c2)cc1 returned SKOV3 invasion -4.0%, GALC G270D up inactive, pS6 MEF inh inconclusive, S16 F2sN tox inconclusive and PMP22 txn inconclusive.
Screening Cc1ccccc1Cn1c(CN2CCC(C(=O)NCCN(C)C)CC2)cc2ccccc21 returned SKOV3 invasion inconclusive, GALC G270D up inactive, pS6 MEF inh 7.36µM*, S16 F2sN tox inconclusive and PMP22 txn inconclusive.
`c1ccc(N2CCN(c3ncnc4c3nc3n4CCCC3)CC2)cc1` gave SKOV3 invasion 16.1%, GALC G270D up inactive, pS6 MEF inh 1.4%, S16 F2sN tox inconclusive and PMP22 txn inconclusive.
For C[C@H](NC(=O)[C@@H](O)c1cc(F)cc(F)c1)C(=O)N[C@@H]1C(=O)N(C)c2ccccc2-c2ccccc21 the results were SKOV3 invasion -0.2%.
Screening CCCCc1ccc(C(=O)Nc2ccc3nc(N4CCN(CC)CC4)cc(C)c3c2)cc1 returned SKOV3 invasion -6.6%, GALC G270D up inactive, pS6 MEF inh 2.07µM*, S16 F2sN tox inconclusive and PMP22 txn inconclusive.
For CN1c2cc(Cl)ccc2-c2nc(SCC(=O)Nc3ccc(F)cc3F)ncc2S1(=O)=O the results were SKOV3 invasion -6.9%, GALC G270D up inactive, pS6 MEF inh -7.3%, S16 F2sN tox 25.1µM* and PMP22 txn inconclusive.
`CNc1oc(-c2ccc(COc3ccc(C)cc3)o2)nc1C#N` gave SKOV3 invasion 7.3%, GALC G270D up inactive, pS6 MEF inh -1.0%, S16 F2sN tox -3.5% and PMP22 txn -50.3%.
COc1ccccc1NC(=O)c1c(NCc2ccc(OC)c(OC)c2OC)sc2c1CCCC2 was read as SKOV3 invasion 12.5%, GALC G270D up inactive, pS6 MEF inh -10.1%, S16 F2sN tox inconclusive and PMP22 txn 5.02µM*.
Cc1ccc(-c2c(C)n3c4c(=O)n(C)c(=O)n(C)c4nc3n2CCCO)cc1 was read as SKOV3 invasion 9.8%, GALC G270D up inactive, pS6 MEF inh -4.5%, S16 F2sN tox 31.6µM* and PMP22 txn inconclusive.
`Cc1ccc(Nc2c3c(nc4nncn24)CCC3)cc1` gave SKOV3 invasion 6.6%, GALC G270D up inactive, pS6 MEF inh 1.7%, S16 F2sN tox 3.6% and PMP22 txn inconclusive.
`CC(Nc1oc(-c2ccc(COc3ccccc3)o2)nc1C#N)c1ccccc1` (centres undefined) gave SKOV3 invasion inconclusive, GALC G270D up inactive, pS6 MEF inh 14.7µM*, S16 F2sN tox -7.7% and PMP22 txn inconclusive.
`c1cc(-c2cnn3cc(-c4ccc(OCCN5CCCCC5)cc4)cnc23)ccn1` gave SKOV3 invasion 54.1%.
For Cc1cccn2c(=O)c3cc(C(=O)NCC(C)C)sc3nc12 the results were SKOV3 invasion -16.0%, GALC G270D up 3.98µM*, pS6 MEF inh 0.4%, S16 F2sN tox -1.0% and PMP22 txn -11.4%.
